Consider 40 compounds from PubChem BioAssay (NCI).

Each structure is given as a SMILES string. The panel holds about 83,000 compounds, 20% with a hit somewhere; the sample as a whole holds those more often.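 Assay: single dose, 48 h. Readout: percent growth (0 = no net growth; negative = cell death). Active: <10.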 Calls of active or inactive are those of the source.

For the first assay, the system named is NCI-H460 lung. The assay can be described thus: NCI-60 one-dose screen, 48 h (100 = growth as untreated, 0 = no growth, -100 = all killed). Conditions: 10 µM unless noted.
For `N#CC1=C(N)Oc2c(ccc3ccccc23)C1c1ccccc1` (centres undefined), the growth was 6.31% (active).

As to `OCCn1cc(-c2nc(-c3c[nH]c4ncccc34)cs2)c2ccccc21`, the growth is 78.6% (inactive).

As for `Cn1cc(-c2csc(-c3cn(C(=O)OC(C)(C)C)c4ccc(Br)cc34)n2)c2ccnc(Cl)c21`, the growth is 68.7% (inactive).

Turning to `O=S(=O)(c1ccccc1)n1cc2c(c1)-c1nc(Nc3ncccn3)sc1CC2`, the growth was 68.4% (inactive).

In the next assay the test system is HOP-92 NSCLC. The assay is described as above. Conditions: 10 µM unless noted.
Consider `CCOc1ccc(NC(=O)CSc2oc(-c3ccccc3)nc2S(=O)(=O)c2ccc(C)cc2)cc1`, for which the growth is 46.4% (inactive).

Take `O=C(/C=C/c1cccc(Cl)c1)c1ccc(Nc2nc(Nc3ccc(F)cc3)nc(Nc3ccc(Cl)cc3)n2)cc1`: the growth was 72.9% (inactive).

On to `Cn1c(I)c(C#CCO[Si](C)(C)C(C)(C)C)c(=O)[nH]c1=O`, for which the growth was 59.4% (inactive).

Consider `CC(=O)Oc1ccc(C)cc1C`, for which the growth was 105% (inactive).

In the case of `COc1cc(C2CC(c3ccc(Nc4nc(Nc5ccc(Cl)cc5)nc(Nc5ccc(Cl)cc5)n4)cc3)=NN2C(C)=O)cc(OC)c1OC` (centres undefined), the growth is -3.51% (active).

For `c1cnc2c(-c3nc4ccc5[nH]ncc5c4c4c3CCCC4)c[nH]c2c1`, the growth was 40.6% (inactive).

Turning to `COc1ccc(/C=C/C(=O)c2cc3c(N)c(C(=O)Nc4cccc5ccccc45)sc3nc2C)cc1`, the growth was 77.1% (inactive).

Take `O=C1/C(=C/c2ccc([N+](=O)[O-])cc2)COc2ccc(O)cc21`: the growth is 110% (inactive).

Take `CCOCCNC1=C(Cl)C(=O)c2ccccc2C1=O`: the growth was 127% (inactive).

`CCN(CC)c1ccc(\C=N/N=C(N)/C(N)=N\N=C/c2ccc(N(CC)CC)cc2)cc1`: the growth is 116% (inactive).

In the case of `CSc1nc2ccccc2cc1/C=C1/C=C(c2ccccc2)NC1=O`, the growth is 70.2% (inactive).

Regarding `Cn1cc(-c2ccc3nc(-c4ccc(CC(=O)ONc5cc(C(C)(C)C)on5)cc4)cnc3c2)cn1`, the growth is 30.3% (inactive).

As to `Nc1ncnc2c1C(c1ccccc1)c1ccc3ccccc3c1O2` (centres undefined), the growth was 45.1% (inactive).

Turning to `N#Cc1nc(-c2ccc(F)cc2)oc1S(=O)(=O)N1CCOCC1`, the growth was 94.6% (inactive).

As to `O=C(CSc1nc2sc3c(c2c(=O)n1-c1ccccc1)CCCCC3)N/N=C/c1cccc([N+](=O)[O-])c1`, the growth was 73.2% (inactive).

For the compound `O=C(Nc1cccc(Cl)c1)Nc1cccc(Cn2c(=O)[nH]c3ccc(Oc4ncccn4)cc3c2=O)c1`, the growth is 43.7% (inactive).

With `CCOC(=O)Cc1cnc(N/N=C(\C)c2cc3ccccc3o2)s1`, the growth was 86.9% (inactive).

`COC1/C=C/OC2(C)Oc3c(C)c(O)c4c(O)c(c(/C=N/Nc5ccc([N+](=O)[O-])cc5[N+](=O)[O-])c(O)c4c3C2=O)NC(=O)C(C)=C/C=C/C(C)C(O)C(C)C(O)C(C)C(OC(C)=O)C1C` (centres undefined): the growth was -60.8% (active).

Consider `COC(=O)CC[C@@H]1O[C@@H](c2cccc(C(F)(F)F)c2)[C@@H](O)[C@H]1O`, for which the growth is 84.3% (inactive).

Take `COc1ccc(/C=N/NC(=O)c2ccc(-n3cc(-c4ccccc4)nn3)cc2)cc1OC`: the growth was 94.9% (inactive).

Regarding `COC(=O)c1c2c(c(C)[n+]([O-])c1C)C(=O)C(NCc1cccc(OC)c1)=CC2=O`, the growth is 54.5% (inactive).

For the compound `Nc1n[nH]c2cccc(C#Cc3cccc(C(=O)Nc4cc(C(F)(F)F)cc(C(F)(F)F)c4)c3)c12`, the growth is 36.9% (inactive).

In the case of `OB1OCc2cc(/C=C/c3cccc(C(F)(F)F)c3)ccc21`, the growth was -27.9% (active).

Consider `CNC(=O)c1[nH]cc(-c2ccc(OC)cc2)c1-c1cc(OC)c2c(c1OC)OCO2`, for which the growth was 89.6% (inactive).

With `COc1ccc(-c2cc(-c3ccc(Cl)cc3)c(C#N)c(=O)n2Cc2ccc(C(=O)Nc3ccccc3N)cc2)cc1`, the growth is 54.1% (inactive).

As for `CC1CCc2c(C(=O)Nc3ncc(Cc4cccc([N+](=O)[O-])c4)s3)csc2C1` (centres undefined), the growth was 58.9% (inactive).

For `N#Cc1nc(-c2ccc(Cl)cc2)oc1S(=O)(=O)N1CCN(c2ccc(F)cc2)CC1`, the growth is 99.3% (inactive).

With `COc1c(B(O)O)cccc1-c1nc2c(F)cc3[nH]ncc3c2c2c1CCCC2`, the growth was 14.4% (inactive).

As for `O=S(=O)(NCCNc1nccc(-c2c(-c3ccc(F)c(O)c3)nc3sccn23)n1)c1ccc(O)cc1`, the growth was 47.7% (inactive).

For the compound `CCOC(=O)C(=O)C(C(=O)OCC)c1ccccc1` (centres undefined), the growth was 107% (inactive).

`COc1ccc(C(=O)/C=C/c2c(C(F)(F)F)nc3ccccn23)cc1OC`: the growth was 5.04% (active).

Regarding `CC(=O)O[C@H]1CC2CCC3C(CC[C@@]4(C)C3C[C@H]([N+]3(C)CCCCC3)[C@@H]4OC(C)=O)[C@@]2(C)C[C@@H]1N1CCCCC1` (some centres undefined), the growth is 86.5% (inactive).

Consider `O=C1c2ccc3c4c5ccc(c24)C(=O)N1CCCOCCCCOCCCNCc1ccc(cc1)CNCCCOCCCCOCCCN(C3=O)C5=O`, for which the growth was 45.8% (inactive).

As to `CC(O)(c1ccccc1)C(c1ccccc1)C1CCCCN1` (centres undefined), the growth is 90.3% (inactive).

`CCCC/C=C/[C@@H]1C[C@H]1CCO`: the growth is 96.5% (inactive).

With `COc1ccc(OC)c(Nc2nnc(-c3ccc(O)c(OC)c3)o2)c1`, the growth was 85.1% (inactive).

With `N#CC1=C(N)Oc2c(ccc3ccccc23)C1c1ccccc1` (centres undefined), the growth was 38.2% (inactive).

With `OCCn1cc(-c2nc(-c3c[nH]c4ncccc34)cs2)c2ccccc21`, the growth was 58% (inactive).

Regarding `Cn1cc(-c2csc(-c3cn(C(=O)OC(C)(C)C)c4ccc(Br)cc34)n2)c2ccnc(Cl)c21`, the growth is 58.8% (inactive).

Take `O=S(=O)(c1ccccc1)n1cc2c(c1)-c1nc(Nc3ncccn3)sc1CC2`: the growth is 22% (inactive).
